# Test results published in ChEMBL document CHEMBL1157539, “Thousands of chemical starting points for antimalarial lead identification” (Nature, 2010).
# Test system: HepG2
# Assay: GSK_TCMDC: Percent inhibition of human HepG2 cell line. Test compounds present at 10uM.
# Assay type: functional
row,Structure (SMILES),Inhibition [%]
1,Cc1cccc(OCC(=O)Nc2cccc(NC(=O)COc3cccc(C)c3)n2)c1,0
2,CCn1c(Cc2ccccc2)nnc1Sc1ccc([N+](=O)[O-])c(C#N)c1,8
3,CCOC(=O)CN1Cc2cc(NCc3ccc4ccc5nc(C)[nH]c(=O)c5c4c3)ccc2C1=O,40
4,COc1ccc(-c2cc3ncn(CC(=O)N4CCN(c5cccc(OC)c5)CC4)c(=O)c3s2)cc1,49
5,CN(C)CCNCc1ccc(-c2ccc(-c3nc4ccccc4[nH]3)s2)cc1.O=C(O)C(F)(F)F,0
6,COc1ccc(-c2nc(NC(=O)Cc3cccc(OC)c3)sc2C)cc1,1
7,O=C(O)C(F)(F)F.OCCN1CCN(Cc2ccc(-c3cccc(-c4nc5cc(C(F)(F)F)ccc5[nH]4)c3)cc2)CC1,29
8,OC(CNc1ccnc(Nc2cccc(OCCCN3CCOCC3)c2)n1)c1ccccc1 (stereo not given),48
9,COc1cc2c(cc1C(F)(F)F)N(C(=O)Nc1cc(F)cc(-c3cncnc3)c1)CC2,15
10,Cc1cc(Nc2ccccc2)nc(Nc2ccccc2C)n1.Cl,8
11,Br.CCCOC(=O)c1ccc(OCCCON2C(=N)N=C(N)NC2(C)C)cc1,61
12,COC(=O)/C=C/c1ccc(CCC(C)NCC(O)c2cccc(Cl)c2)cc1 (stereo not given),5
13,Cc1cccnc1Nc1nc(-c2ccccn2)cs1,60
14,CCCCCCC(C)c1cc(O)c2c(c1)OC(C)(C)C=C2c1ccncc1 (stereo not given),0
15,COc1cccc(Nc2nc(Nc3cccc(C#N)c3)cc(-c3ccncc3)n2)c1,28
16,O=C(NCCN1CCCC1)c1cccc(Nc2nccc(Nc3ccc(Oc4ccccc4)cc3)n2)c1,33
17,CC(C)c1ccc(CN(C)CCCCNC(=O)c2ccc(NC(=O)c3ccc(Cl)cc3)cc2)cc1,17
18,O=C(Nc1ccc(-c2nc3ccccc3[nH]2)cc1)C1CCCN(C2CCC2)C1 (stereo not given),0
19,COc1cc2ncnc(Nc3ccc(OCc4ccccc4)c(OCc4ccccc4)c3)c2cc1OC.Cl,4
20,O=C(Nc1ccc2[nH]c(-c3ccccc3)nc2c1)c1cc(-c2ccc3c(c2)OCCO3)n[nH]1.O=C(O)C(F)(F)F,58

row,Structure (SMILES),Inhibition [%]
1,COc1ccc(-n2nc(C)cc2C(=O)NCc2ccc(-c3c(C)noc3C)cc2)cc1,3
2,COc1ccc2nccc(NC(=O)OC3CCC(NCc4ccc5c(n4)NC(=O)CS5)CC3)c2c1 (stereo not given),9
3,CC1(C)NC(N)=NC(=N)N1OCc1cc(Cl)cc2c1OCOC2.Cl,65
4,CCCNC(=O)c1cncc(-c2cccc(CNC3Cc4ccccc4C3)c2)c1.O=C(O)C(F)(F)F,0
5,CC(=O)O.Cc1cc(F)ccc1[C@H]1CNCCN1C(=O)N(C)[C@@H](C)c1cc(C(F)(F)F)cc(C(F)(F)F)c1,20
6,COc1cc(F)c2nccc([C@@H](O)CN3CCC(NCc4ccc5c(n4)NC(=O)CS5)CC3)c2c1,23
7,CC(=O)N(C)c1cccc(CNc2cc(C)nc(Nc3ccc(C)cc3)n2)c1,8
8,CCNc1cc(C)nc(Nc2ccc(NS(=O)(=O)c3ccccc3)cc2)n1,41
9,Cc1cc(NC(=O)Nc2ccc(C(C)C)cc2)c2ccccc2n1.Cl,7
10,CN1CCC(N2CCN(Cc3ccc(-c4ccc(-c5nc6ccccc6[nH]5)s4)cc3)CC2)CC1.O=C(O)C(F)(F)F,62
11,CC(C)NC(=O)c1cccc(-c2cccc(OCCN3CCSCC3c3ccccc3)c2)c1 (stereo not given),24
12,O=C(O)C(F)(F)F.c1cc(CNCCc2ccncc2)cc(-c2csc(-c3nc4ccccc4[nH]3)c2)c1,16
13,COc1ccc(-c2cn3c(C(=O)Nc4ccccc4Cl)c(-c4ccccc4)c4c3n2CCCC4)cc1,7
14,CCc1nonc1NC(=O)c1oc2c(C)c(C)ccc2c1C,1
15,CCn1c(=O)c(C(=O)Nc2cc(Cl)c(OC)cc2OC)nc2ccccc21,19
16,COc1cccc(NC(=O)Nc2ccc(C)c(-c3ccc(C(=O)Nc4ccncc4)cc3)c2)c1,45
17,Cc1ccc2c(N/N=C/c3cccc([N+](=O)[O-])c3)cc(C)nc2c1,33
18,Cc1cccc2nc(-c3ccc(-c4ccc(NC(=O)NC5CC5c5ccccc5)cc4)cc3)[nH]c12 (stereo not given),28
19,CN1CCC(N(Cc2ccc(N3CCN(Cc4c[nH]c5ccc(Cl)cc45)CC3)nc2)C2CC2)CC1,96
20,CCOc1ccc2[nH]c(C)cc(=NN=Cc3ccccc3)c2c1,5
